Bioassay records from PubChem.
Rows were chosen to be rich in hits. Some 10% of all compounds tested hit in one or more screens of this group.
Gal4-VP16 FLuc – Gal4-VP16 reporter inhibition counter-screen; actives 3.5% (n = 310,000); Potency, µM (highest dose often 53.6 µM), hits mostly inhibitors; AID 2546; Drosophila S2 Gal4-VP16 UAS-luciferase, luminescence, 20 h;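 further: Gal4-VP16 expression switched on by copper sulfate through the metallothionein promoter; nearly all actives have a fitted effect of over 50% in size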
KB-V1 cytotox – kills drug-selected multidrug resistant KB-V1 cells. actives 3.4% (n = 400,000). Potency, µM (highest dose often 46.1 µM), most hits filed as cytotoxic. KB-V1 MDR cells viability, CellTiter-Glo, 72 h; further: nearly all actives have a fitted effect of over 60% in size
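Cells of the MDR subline KB-V1 are plated, dosed with compound at multiple concentrations, and incubated 72 h at 37 degrees C; CellTiter-Glo is then added and luminescence read after 10 min.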
RORgamma inh – inhibitors of mouse ROR gamma transcriptional activity; P51450; Drosophila S2 Gal4-RORgamma UAS-luciferase reporter, 20 h; Potency, µM (doses to about 53.6 µM), usual class: inhibitors; actives 5.4% (n = 310,000); AID 2551; further: nearly all actives have a fitted effect of over 60% in size
Target sequence (P51450 whole entry, looked up, the tested form may be a part): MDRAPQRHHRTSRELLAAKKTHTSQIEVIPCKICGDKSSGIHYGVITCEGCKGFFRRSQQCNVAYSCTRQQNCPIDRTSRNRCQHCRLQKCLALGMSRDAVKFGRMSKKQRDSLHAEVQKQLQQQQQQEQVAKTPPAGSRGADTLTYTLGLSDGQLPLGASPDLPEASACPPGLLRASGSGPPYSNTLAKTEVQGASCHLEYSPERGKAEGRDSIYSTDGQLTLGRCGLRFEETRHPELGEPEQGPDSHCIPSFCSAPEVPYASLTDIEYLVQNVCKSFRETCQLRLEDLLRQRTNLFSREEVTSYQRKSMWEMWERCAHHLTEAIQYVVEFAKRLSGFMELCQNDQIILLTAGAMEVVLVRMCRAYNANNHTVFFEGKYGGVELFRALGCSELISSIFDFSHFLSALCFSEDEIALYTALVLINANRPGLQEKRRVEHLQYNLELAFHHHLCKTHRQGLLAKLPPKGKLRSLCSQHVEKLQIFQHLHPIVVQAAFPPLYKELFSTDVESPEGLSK
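ROR gamma transcriptional activity was tracked as Gal4-UAS luciferase output in stably transfected Drosophila Schneider cells, with compound added 1 hr before 700 uM copper sulfate induction and a 20 hr ambient-temperature incubation.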
SW480 rerep – inducers of DNA re-replication in SW480 colon cancer cells | actives 1.8% (n = 340,000) | SW480 DNA re-replication, Hoechst DNA content imaging, 48 h | Potency, µM (doses to about 46.1 µM), actives largely listed as activators; further: nearly all actives have a fitted effect of over 55% in size
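SW480 cells exposed to compounds for 48 hr at 37 C, 5% CO2, then Hoechst-stained 40 min. Nuclear DNA content imaged by fluorescence scanning (405 nm excitation, 500-530 nm emission); re-replication scored as increased high-intensity nuclei.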
MCF10A rerep – DNA re-replication induction in MCF 10a cells | MCF 10A DNA re-replication, Hoechst nuclear intensity, 48 h | Potency, µM (highest dose often 46.1 µM), usual class: activators | actives 2.9% (n = 350,000) | AID 624296; further: nearly all actives have a fitted effect of over 50% in size
KB-3-1 tox – kills parental KB-3-1 adenocarcinoma cells | Potency, µM (titrated, usually from 46.1 µM), hits mostly cytotoxic | KB-3-1 viability, CellTiter-Glo ATP luminescence, 72 h | actives 1.4% (n = 400,000); further: nearly all actives have a fitted effect of over 60% in size
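Cytotoxicity measured as CellTiter-Glo luminescence after 72 h at 37 C. Compound titrations were pinned onto drug-naive KB-3-1 parental adenocarcinoma cells grown in DMEM with 10% FBS, and normalized data fitted to concentration-response curves.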
Of the large screens only hits and unclear results are named; the others gave an inactive call. The call rests on the fitted dose curve; in most records, active means well fitted curve in the direction sought with a large enough effect; inconclusive means small, poorly fitted or top-dose-only effect, or another doubt; inactive means no such curve, though single readings can be large; an effect the other way counts as inactive or inconclusive.

CSc1nsc2nc(=O)c(/C=C3\C(C)=Nc4ccc(C)cc43)c(N)n12	SW480 rerep inconclusive, MCF10A rerep 9.2µM, KB-3-1 tox inconclusive
Cc1cc(N/C=C/C(=O)c2ccccc2)ccc1Br	Gal4-VP16 FLuc inconclusive, RORgamma inh inconclusive
CC(C)[C@H](NC(=O)c1ccccc1)C(=O)OCC(=O)N1CCc2ccccc2C1	KB-V1 cytotox 9.2µM
CC(=O)Nc1ccc(NC(=O)C2CCN(S(=O)(=O)c3ccc4c(c3)CCCC(=O)N4)CC2)cc1	none (no result: Gal4-VP16 FLuc, RORgamma inh, SW480 rerep, MCF10A rerep)
COc1ccc(Cl)cc1NC(=O)c1[nH]c(C)c(C(C)=O)c1C	none
CCC(c1c(C)n(C)n(-c2ccccc2)c1=O)c1c(C)n(C)n(-c2ccccc2)c1=O	none
Cc1ccc2nc(-c3ccccc3)cc(C(=O)NNC(=O)c3csc(N4CCOCC4)n3)c2c1	KB-V1 cytotox 21µM (no result: Gal4-VP16 FLuc, RORgamma inh)
COc1ccc(-c2noc(CC(=O)Nc3ccc(F)cc3F)n2)cc1	none (no result: Gal4-VP16 FLuc, RORgamma inh, SW480 rerep, MCF10A rerep)
COCCCN(C(=S)NC(=O)c1ccc(Br)cc1)c1c(N)n(Cc2ccccc2)c(=O)[nH]c1=O	RORgamma inh 10µM
CCOc1ccc(C(=O)NC(=S)Nc2cc(C)ccn2)cc1[N+](=O)[O-]	none
O=C(NC1CCCCC1)C(c1cccs1)N(C(=O)C(F)(F)F)c1ccccc1 (stereo not given)	Gal4-VP16 FLuc inconclusive, SW480 rerep inconclusive, MCF10A rerep 15µM
Cc1nc(Nc2ccc(S(=O)(=O)N3CCCCC3C)cc2)c2nnn(Cc3ccccc3)c2n1 (stereo not given)	KB-V1 cytotox 2.31µM, KB-3-1 tox 16.4µM
O=C(NCCC1CCCCN1S(=O)(=O)c1cccs1)C(=O)Nc1ccccc1 (stereo not given)	MCF10A rerep inconclusive (no result: Gal4-VP16 FLuc, RORgamma inh)
CC(=O)Nc1nc2ccccc2n1Cc1ccc(Cl)cc1	Gal4-VP16 FLuc 1.58µM, KB-V1 cytotox inconclusive, RORgamma inh 1.12µM, SW480 rerep inconclusive, KB-3-1 tox 9.2µM
OC[C@@H](O)[C@@H](O)CCc1ccccc1	none (no result: KB-V1 cytotox, SW480 rerep, MCF10A rerep, KB-3-1 tox)
Cc1n[nH]c(=S)n1-c1cccc(Cl)c1	Gal4-VP16 FLuc inconclusive, RORgamma inh 11µM
c1cnc(-c2nnc3n2CCCCC3)cn1	SW480 rerep inconclusive, MCF10A rerep 1.5µM
Oc1c(Br)cc(/C=N/NC(=S)NCc2ccco2)cc1Br	RORgamma inh inconclusive
CSCC[C@H](NC(=O)[C@@H]1CCCN1C(=O)CNC(=O)[C@H](CCCCN)NC(=O)[C@H](Cc1cnc[nH]1)NC(=O)[C@H](CO)NC(=O)[C@H](CC(C)C)NC(=O)[C@H](CCCN=C(N)N)NC(=O)[C@@H]1CCCN1C(=O)[C@H](CCCN=C(N)N)NC(=O)[C@@H]1CCC(=O)N1)C(=O)N1CCC[C@H]1C(=O)N[C@@H](Cc1ccccc1)C(=O)O	none (no result: KB-V1 cytotox, SW480 rerep, MCF10A rerep, KB-3-1 tox)
COc1ccc(CC(=O)NNC(=S)Nc2ccccc2)cc1Br	Gal4-VP16 FLuc inconclusive, RORgamma inh 13µM
O=C(CSc1ccccc1)Nc1ccc(S(=O)(=O)Nc2ncccn2)cc1	RORgamma inh 13µM
COc1cccc(/C=N/NC(=O)c2ccoc2C)c1O	Gal4-VP16 FLuc 0.5µM, RORgamma inh 0.063µM, SW480 rerep inconclusive, MCF10A rerep inconclusive, KB-3-1 tox inconclusive
COc1ccc(OC)c(/C=N/NC(=O)C(=O)N2CCCC2)c1	none
CCN(CC)c1ccc(/C=N/NC(=O)CNC(=O)C2COc3ccccc3O2)c(O)c1 (stereo not given)	Gal4-VP16 FLuc 2.8µM, KB-V1 cytotox inconclusive, RORgamma inh 2.8µM, SW480 rerep 6.5µM, MCF10A rerep 6.5µM, KB-3-1 tox inconclusive
Cc1n[nH]c(=S)n1/N=C/c1ccccc1OCc1ccc(Cl)cc1	Gal4-VP16 FLuc inconclusive, KB-V1 cytotox 12µM, RORgamma inh 4.5µM, SW480 rerep inconclusive, KB-3-1 tox inconclusive
CO/N=C(\C(=O)N[C@@H]1C(=O)N2C(C(=O)[O-])=C(C[N+]3(C)CCCC3)CS[C@@H]12)c1csc(N)n1	none (no result: KB-V1 cytotox, KB-3-1 tox)
CCOC(=O)N1CCN(Cc2ccc(O)c3ncccc23)CC1	Gal4-VP16 FLuc 5µM, RORgamma inh 2.5µM, SW480 rerep 5.8µM, MCF10A rerep 21µM, KB-3-1 tox inconclusive
CCOC(=O)C1CCCN(C(=O)Cn2ncc3c(C)n(Cc4ccccc4Cl)c(C)c3c2=O)C1 (stereo not given)	none (no result: Gal4-VP16 FLuc, RORgamma inh, SW480 rerep, MCF10A rerep)
C=CCn1c(-c2sc3nc(C)cc(C)c3c2N)n[nH]c1=S	RORgamma inh inconclusive, MCF10A rerep 9.2µM
CCOC(=O)N/N=C/c1ccc(N(CC)CC)cc1O	Gal4-VP16 FLuc inconclusive, KB-V1 cytotox inconclusive, RORgamma inh inconclusive, SW480 rerep 16µM, MCF10A rerep 23µM, KB-3-1 tox 21µM
CC(C)Oc1ccc(C(=O)N(Cc2ccco2)c2ccccn2)cc1	none (no result: Gal4-VP16 FLuc, RORgamma inh, SW480 rerep, MCF10A rerep)
C=CCn1c(Cc2nc3ccc(Cl)cc3[nH]2)n[nH]c1=S	RORgamma inh inconclusive
Cc1cc(O)c(C(C)C)cc1N=Cc1ccc([N+](=O)[O-])cc1	SW480 rerep 18µM, MCF10A rerep 18µM (no result: Gal4-VP16 FLuc, KB-V1 cytotox, RORgamma inh, KB-3-1 tox)
O=C(CC1NCCNC1=O)Nc1ccc(F)c(Cl)c1 (stereo not given)	none (no result: Gal4-VP16 FLuc, RORgamma inh, SW480 rerep, MCF10A rerep)
COc1ccc(-c2cc(C(=O)N(C)Cc3ccccc3F)c3ccccc3n2)cc1OC	KB-V1 cytotox 16.4µM, MCF10A rerep inconclusive
COc1ccc(C=O)cc1OS(=O)(=O)c1ccc(NC(C)=O)cc1	SW480 rerep 18µM, MCF10A rerep inconclusive
CCOC(=O)CNC(=O)c1cc2c(=O)oc3ccccc3c2s1	none (no result: Gal4-VP16 FLuc, RORgamma inh, SW480 rerep, MCF10A rerep)
O=C1CNC(=S)N1Cc1ccccc1	none
CCCNc1nc2c(c(=O)n(C)c(=O)n2C)n1CCc1ccccc1	Gal4-VP16 FLuc inconclusive, RORgamma inh inconclusive
C=CCNC(=O)/C(C#N)=C/c1c(N2CCN(c3cccc(Cl)c3)CC2)nc2c(C)cccn2c1=O	KB-V1 cytotox inconclusive, MCF10A rerep 21µM
